# Laboratory results from PubChem BioAssay AID488969 (Vanderbilt High Throughput Screening Facility, 2010).
# The full ranking holds about 110,000 compounds; the median of “z-score” is about -0.1, and the highest 2% start at about 2. This excerpt belongs to a sample that is enriched for the highest values. Activity calls are given as the source filed them.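 Rule for the calls: active = z-score in the third read window above 3 or below -3; inactive = the rest.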
# Target: Metabotropic glutamate receptor 8 (Rattus norvegicus) (UniProt P70579)
# Assay: rat mGluR8 modulators via GIRK flux, primary screen, cell-based, thallium flux, HTS (AID 488969)
# Conditions: HEK293 rat mGluR8, GIRK (G protein-gated inwardly rectifying potassium channel) thallium flux, FluoZin2; at 10 µM; stronger effect = higher value; submaximal glutamate (EC20) added with thallium
# Sequence of Metabotropic glutamate receptor 8 (Rattus norvegicus) (P70579 whole entry, looked up): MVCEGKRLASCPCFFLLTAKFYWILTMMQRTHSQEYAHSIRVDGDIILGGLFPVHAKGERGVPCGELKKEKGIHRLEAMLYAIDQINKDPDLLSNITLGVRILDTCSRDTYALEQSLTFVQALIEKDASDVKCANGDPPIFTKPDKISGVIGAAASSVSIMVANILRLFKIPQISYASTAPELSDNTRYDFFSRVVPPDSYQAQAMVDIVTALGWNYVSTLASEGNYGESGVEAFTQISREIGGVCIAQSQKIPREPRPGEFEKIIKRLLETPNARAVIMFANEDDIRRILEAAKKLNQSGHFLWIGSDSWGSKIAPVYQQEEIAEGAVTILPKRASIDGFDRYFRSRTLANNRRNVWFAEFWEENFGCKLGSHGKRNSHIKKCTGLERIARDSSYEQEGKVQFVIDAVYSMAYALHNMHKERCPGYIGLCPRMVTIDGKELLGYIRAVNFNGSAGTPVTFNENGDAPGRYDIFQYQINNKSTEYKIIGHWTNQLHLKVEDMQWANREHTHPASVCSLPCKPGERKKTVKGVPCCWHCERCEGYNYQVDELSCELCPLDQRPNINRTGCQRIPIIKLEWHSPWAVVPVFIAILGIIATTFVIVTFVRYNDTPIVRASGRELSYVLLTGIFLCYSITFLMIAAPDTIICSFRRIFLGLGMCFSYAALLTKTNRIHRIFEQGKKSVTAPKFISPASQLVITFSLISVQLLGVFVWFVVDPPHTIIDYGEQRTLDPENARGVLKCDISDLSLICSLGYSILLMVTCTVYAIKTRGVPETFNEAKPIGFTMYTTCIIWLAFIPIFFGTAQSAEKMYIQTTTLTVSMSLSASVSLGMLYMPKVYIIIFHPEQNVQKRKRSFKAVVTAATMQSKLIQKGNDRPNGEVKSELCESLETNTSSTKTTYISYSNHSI
row,Structure (SMILES),z-score
1,O=C1CCCN1CN(C(=O)c1ccc2c(c1)OCO2)c1cccc(Cl)c1,-0.21
2,Cc1ccccc1NC(=S)NNC(=O)c1csc2c1CCC(C)C2 (stereo not drawn),8.84 (active)
3,Cc1[nH]n(-c2ccccc2)c(=O)c1/C=N\NC(=O)C1COc2ccccc2O1 (stereo not drawn),-0.0839
4,CC1=C(C)C(c2ccccc2)NC(=S)N1 (stereo not drawn),3.39 (active)
5,NC(=S)N=Nc1c(O)n(Cc2ccc(F)cc2)c2ccccc12,1.76
6,N#CC(c1ccccc1)c1ccc2c(C(F)(F)F)cc(C(F)(F)F)nc2n1 (stereo not drawn),0.135
7,CC(Sc1ccccc1)C(=O)Nc1ccc(S(=O)(=O)N2CCOCC2)cc1 (stereo not drawn),0.0953
8,Cc1cc(C)nc(NS(=O)(=O)c2ccc(NC(=O)CN3C(=O)c4ccccc4C3=O)cc2)n1,0.113
9,CN(C)C(=O)N1CCCC(C(=O)NCc2ccccc2)C1 (stereo not drawn),-0.341
10,CC(=O)NCCOc1ccc2oc3ccccc3c2c1,-0.506
11,C/C(=N\NC(=O)c1c(Cl)c(C)nn1C)c1cccc(NC(=O)COc2ccccc2)c1,-0.103
12,O=C1NC(=O)C2(COC(c3cccnc3)OC2)S1 (stereo not drawn),2.49
13,C=C(C)C1CC=C(C)/C(=N\NC(=O)CNc2ccccc2OC)C1 (stereo not drawn),0.0831
14,C=CCn1c(-c2csc3c2CCC(C)C3)n[nH]c1=S (stereo not drawn),0.494
15,Nn1c(SCC(=O)Nc2ccc3c(c2)OCO3)nnc1-c1ccc(Cl)cc1,-0.179
16,C=CCn1c(Oc2cc(C)ccc2C)nc2c1c(=O)n(C)c(=O)n2C,0.128
17,Cc1ccc(Cn2c(SCC(C)C)nc3c2c(=O)n(C)c(=O)n3C)cc1,-0.493
18,O=C(CCc1ccccc1)NC(=S)Nc1cccc(Br)c1,0.0148
19,O=C1CC(N2CCN(Cc3ccccc3)CC2)C(=O)N1c1ccc2c(c1)OCCO2 (stereo not drawn),-0.057
20,NC(=O)COC(=O)c1cc(S(=O)(=O)N2CCOCC2)ccc1N1CCCCC1,-0.0501
21,O=C(CCS(=O)(=O)c1ccc(Br)cc1)Nc1cc(F)ccc1F,-0.0256
22,COc1ccc2c(c1)NC(=O)CC(c1ccccc1)=N2,-0.0551
23,O=C(CN1CCN(Cc2ccc3c(c2)OCO3)CC1)Nc1ccc2c(c1)OCCO2,0.156
24,COCCNCCOc1ccccc1-c1ccccc1,3.67 (active)

row,Structure (SMILES),z-score
1,O=C(CSc1nc(O)cc(=O)n1-c1ccccc1)N1CCCCC1,4.46 (active)
2,S=C(Nc1ccc(Cl)cc1)c1nc2ccccc2[nH]1,6.95 (active)
3,COc1ccc(-c2cn3c(C)c(C(=O)N4CCN(c5ccc(F)cc5)CC4)sc3n2)cc1,0.116
4,c1cn(CC2(Cn3ccnc3)COC2)cn1,3.15 (active)
5,Cc1ccc(S(=O)(=O)NCCCN(C)C)cc1,2.95
6,Cc1cccc(-n2c(C)cc(/C=N/O)c2C)c1,-0.205
7,Cc1cs/c(=N\N=C\c2ccccc2)n1Cc1ccco1,-0.431
8,C/C(=N\NC(=O)c1ccccc1)c1ccc2c(c1)OCO2,-0.195
9,O=C(COC(=O)c1cn(-c2ccccc2)nc1-c1ccc(F)cc1)Nc1ncc(Cl)cc1Cl,0.0446
10,COc1ccc(-c2csc(NC(=O)c3nc(-c4ccccc4)oc3C)n2)cc1,0.528
11,CC(C)(C)NC(=O)C(=O)NNC(=O)c1ccccc1,1.57
12,COc1ccc(C2SCC(=O)N2CC23CC4CC(CC(C4)C2)C3)cc1 (stereo not drawn),-0.23
13,CCN(CC)CCNC(=O)CS(=O)Cc1nc(-c2ccc(Cl)cc2)oc1C (stereo not drawn),2.41
14,Cc1ccccc1Nc1nc(N)nc(CSc2nc3ccccc3c(=O)n2C)n1,0.919
15,Fc1cccc2sc(Nc3nc4cc5c(cc4s3)OCO5)nc12,5.54 (active)
16,O=C(Nc1cccc(C(F)(F)F)c1)c1cc(-c2cccs2)on1,-0.52
17,CCn1c(=O)c(-c2ccccc2)c(O)c2ccccc21,1.28
18,Cn1c(NC(=O)Cc2cccs2)cc(=O)n(C)c1=O,0.422
19,CCOCCCNC(=O)CCCOc1ccccc1,0.0157
20,CCOC(=O)c1c(NC(=O)C2=C(C)NC(=S)NC2c2ccc(F)cc2F)sc(C)c1C (stereo not drawn),0.556
21,Cc1onc(-c2c(F)cccc2Cl)c1C(=O)Nc1cccc2nsnc12,2.67
22,O=C(COc1ccccc1)OCc1csc(Nc2ccccc2)n1,-0.693
23,CCN(CC)CCNC(=O)c1c(C)n(-c2ccccc2)c2cc(Br)c(OC)cc12,2.84
24,O=C(CSC1=Nc2ccccc2C2=NC(c3ccccc3)C(=O)N12)NC1CCCCC1 (stereo not drawn),-0.816

row,Structure (SMILES),z-score
1,Clc1ccc(Cc2ccc(Cl)nn2)c(Cl)c1,-0.119
2,CCn1c(SCC(=O)N2CCC(C(N)=O)(N3CCCCC3)CC2)nc2ccccc2c1=O,-1.2
3,Cc1cccc(N/N=C(\C(N)=O)C2=NC(C)(C)Cc3ccccc32)c1,-0.302
4,O=C(Oc1cccc2cccnc12)c1cccs1,-0.532
5,Fc1cccc2sc(Nc3nnc(-c4ccccc4)o3)nc12,17.1 (active)
6,Cc1ccc(C(=O)O/N=C\c2ccc(N3CCOCC3)c([N+](=O)[O-])c2)cc1,-0.0662
7,COc1ccc(N=C/C=C2\C=C(c3ccccc3)OC(C)(C)O2)cc1,-0.461
8,CC(C)Oc1ccc(C(=O)NC2(C(F)(F)F)N=C3SCCN3C2=O)cc1 (stereo not drawn),0.873
9,Cc1ccc(S(=O)(=O)N(C)C)cc1NC(=O)COC(=O)c1ccc2c(c1)OCO2,1.63
10,CCOc1ccc(-c2nc(-c3cccnc3)no2)cc1OCC,0.841
11,Cc1ccccc1Cn1c(=N)n(CC(O)c2ccco2)c2ccccc21 (stereo not drawn),3.34 (active)
12,N#C/C(=C\c1ccc(N2CCCC2)c([N+](=O)[O-])c1)c1nc2ccccc2[nH]1,0.221
13,O=C(Cn1c(C(F)(F)F)nc2ccccc21)c1ccc(Cl)cc1,-0.0833
14,CC(C)C(=O)Nc1ccc(C(=O)N2CCCCCC2)cc1,2.15
15,CCC/C(O)=C1\C(=O)CCCC1=NCCCCCC(=O)O,0.156
16,CCCCCCCn1c(=N)n(CC(=O)c2ccco2)c2ccccc21,4.65 (active)
17,CCn1c(=O)n(CC)c2cc(S(N)(=O)=O)c(C)cc21,0.381
18,CCOc1ccc2oc(-c3ccccc3)c(C(=O)N3CCN(CCO)CC3)c2c1,-0.457
19,CN(C)CCCNc1oc(-c2ccc(Cl)cc2)nc1C#N,1.35
20,O=[N+]([O-])c1cnccc1Nc1cccc(F)c1,0.28
21,O=C(C1CCCCC1)N1CCCC(c2nc3c(nnn3Cc3ccccc3)c(=O)[nH]2)C1 (stereo not drawn),2.1
22,C=C1c2cc(C)ccc2NC(=O)N1c1ccc(C)cc1,-0.68
23,COCCn1c(=S)[nH]c2cc(C(=O)N3CCN(c4ccc(F)cc4)CC3)ccc2c1=O,4.3 (active)
24,CCCCCCC1CC(CSC(=N)N)OC1=O (stereo not drawn),0.116

row,Structure (SMILES),z-score
1,O=C(CC1NCCNC1=O)OCc1ccccc1 (stereo not drawn),0.419
2,COc1ccc(/C=C2\CCn3c2nc2cc(C(=O)O)ccc2c3=O)cc1O,-0.197
3,O=C(CSc1nc(O)cc(=O)[nH]1)N1CCCc2ccccc21,-0.65
4,COc1ccc2nc(/N=C/c3c(C)[nH]n(-c4ccc(C)cc4C)c3=O)sc2c1,15.7 (active)
5,Cc1cc(=O)c2ccccc2[nH]1,0.0595
6,O=C(CC1C(=O)N(c2ccccc2)C(=S)N1c1ccccc1)c1ccccc1 (stereo not drawn),0.466
7,CCOC(=O)C1[C@H]2C(=O)N(C(C)c3ccc(OC)cc3)C[C@]23C=C[C@H]1O3 (stereo partly drawn),0.209
8,Cc1nc2sccn2c(=O)c1Cl,0.324
9,Cc1csc(NC(=O)Nc2cccc(Cl)c2)n1,0.398
10,CC1(C)Cc2ccccc2-c2nnc(-c3cccnc3)n21,0.241
11,CCn1c(-c2ccccc2)c[nH]c1=S,0.254
12,Cc1ccc(C2CC2c2n[nH]c(=S)n2-c2ccc(Cl)cc2)cc1 (stereo not drawn),2.95
13,CC(C)(C)c1ccccc1OCCN1CCCC1,-0.516
14,COc1ccc(OC)c(-c2cc(C(F)(F)F)c3c(n2)sc2c(O)cc(=O)[nH]c23)c1,-0.747
15,Cc1ccc(C)c(NC(=O)CSc2nnc(CCNC(=O)OC(C)(C)C)o2)c1,0.761
16,CCOC(=O)C1=C(C)NC(=O)NC1c1ccc(Br)o1 (stereo not drawn),2.92
17,CCOC(=O)c1c(C)n(C)c2ccc(O)c(CN3CCN(C)CC3)c12,0.0797
18,Cc1cc(NC(=O)CCC(=O)NNC(=O)c2ccc(C(C)(C)C)cc2)no1,-0.141
19,CC(C)(C)c1ccc(C(=O)NC(=S)NCC2CCCO2)cc1 (stereo not drawn),1.62
20,COc1ccc(N2C(=O)CC(N3CCN(c4ccc(C(=O)c5cccnc5)cc4)CC3)C2=O)cc1 (stereo not drawn),-0.186
21,CC(C)CC(=O)NC(=S)Nc1nc(-c2ccc(Cl)cc2)cs1,0.0823
22,CC(C(=O)Nc1ccc(Cl)cc1)c1ncc(C(F)(F)F)cc1Cl (stereo not drawn),-0.108
23,COc1ccc(-c2cc(C#N)nc(N3CCN(c4ccccc4)CC3)n2)cc1,-0.103
24,O=C(Nc1ccccc1)c1cccc(N2C(=O)CCC2=O)c1,-0.0312

row,Structure (SMILES),z-score
1,O=C(Nc1cccnc1)C(Cc1ccccc1)n1cccc1 (stereo not drawn),0.0231
2,CN1CCN(S(=O)(=O)c2cccc(S(=O)(=O)c3ccc(Cl)c(Cl)c3)c2)CC1,1.26
3,CCN1C2=NCCCN2c2ccccc21,0.0152
4,O=C(CSc1nnc(NC2CCCCC2)s1)NN1C(=O)NC2(CCCCC2)C1=O,0.151
5,CCCN1CCN(CCCNC(=O)c2cc3c(=O)n(C)c4ccccc4c3n2C)CC1,1.48
6,COc1cc(-c2nnc(CSc3nc4ccccc4s3)o2)cc(OC)c1OC,-3.36 (active)
7,CCN(CC)CCN1C(=O)c2oc3ccccc3c(=O)c2C1c1ccc(F)cc1 (stereo not drawn),4.39 (active)
8,CN(/N=C/c1ccc(O)cc1O)c1nc(-c2ccccc2)cc(-c2ccccc2)n1,0.141
9,CCC1(C)CC(c2nc(-c3ccc(OC)cc3)cs2)CCS1 (stereo not drawn),-0.645
10,CC(C)CCn1c(C(C)O)nc2ccccc21 (stereo not drawn),-0.257
11,O=C(c1cccc(C(=O)N2CCN(c3ncccn3)CC2)c1)N1CCN(c2ncccn2)CC1,0.184
12,Oc1ccc2ccccc2c1/C=N/c1nccs1,0.277
13,Cc1nc(C)c(C(=O)N/N=C/c2cn(C)c3ccccc23)s1,0.0943
14,COC(=O)c1cccc(NC(=S)Nc2cccc(Cl)c2C)c1,0.445
15,C/C=C/c1ccc(OCCCNCC(C)O)c(OC)c1 (stereo not drawn),1.74
16,N#Cc1ccc(C(=O)Nc2cc(S(=O)(=O)Nc3ccc(Cl)cc3)ccc2N2CCCCC2)cc1,-0.309
17,O=C1OCCC1Sc1nnc(-c2ccccc2)o1 (stereo not drawn),-0.134
18,CCCCNc1ccc2nsnc2c1[N+](=O)[O-],-0.137
19,CC(=C/C(=O)O)/C=C/c1cccs1,-0.429
20,COc1ccc(OC)c(C(=O)CSc2nc3cccnc3n2C)c1,0.718
21,Cc1occc1C(=O)N/N=C/c1cccs1,0.00925
22,O=S(=O)(NCc1csc(-c2cccnc2)n1)c1ccc2c(c1)OCCO2,2.01
